Reference: PubChem BioAssay (NCI)
This is part of a sample that, as a whole, favours compounds with a hit. Of some 83,000 tested, about 20% had one in any assay.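 Note: values are percent growth. 100 is the growth of untreated cells, values between 100 and 0 indicate rising inhibition; between -100 and 0 indicates cell death.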 Calls of active or inactive are those of the source. How the source made its calls: active means growth percent below 10; inactive means the rest.

Legend:
Assay in all cases: NCI-60 one-dose screen, 48 h (100 = growth as untreated, 0 = no growth, -100 = all killed)
Conditions in all cases: 10 µM
[1] = test system: DU-145 prostate
[2] = test system: K-562 leukemia
[3] = test system: MALME-3M melanoma
[4] = test system: MDA-MB-231 breast
[5] = test system: RXF 393 renal
[6] = test system: SF-268 CNS
[7] = test system: SF-295 CNS
[8] = test system: SF-539 CNS
[9] = test system: UACC-257 melanoma
[10] = test system: M14 melanoma

Measured: growth

COc1cc(-c2nc3ccccc3[nH]2)ccc1OCC(=O)N=Nc1c(O)[nH]c2ccccc12
inactive: [1] 99.7% | [2] 17.5% | [3] 54.6% | [4] 88.8% | [5] 106% | [6] 94.1% | [7] 95.9% | [8] 97.8% | [9] 105% | [10] 83.3%

O=C(c1ccc(Cl)cc1)c1no[n+]([O-])c1C(=O)c1ccc(Cl)cc1
inactive: [1] 94.1% | [4] 124% | [5] 44.6% | [6] 102% | [7] 83.8% | [8] 98.5% | [9] 104% | [10] 92.5%
active: [2] 5.95% | [3] -76.2%

COc1ccc(OC)c([N+](=O)[O-])c1C=O
inactive: [1] 116% | [2] 42.4% | [3] 108% | [4] 107% | [5] 80.6% | [6] 109% | [7] 93.7% | [8] 105% | [9] 84.1% | [10] 108%

O=NN(CCCl)C(=O)Nc1ccc(NC(=O)N(CCCl)N=O)cc1
inactive: [1] 111% | [2] 92.6% | [3] 105% | [4] 109% | [5] 109% | [6] 61.2% | [7] 74% | [8] 19.7% | [9] 85.7% | [10] 93.1%

C[C@@H]1N=C(c2ccc(Br)cc2)Nc2nc3ccccn3c2C1=O
inactive: [1] 87.7% | [2] 24.3% | [3] 51.8% | [4] 52.7% | [5] 68.2% | [6] 83.4% | [7] 40.9% | [8] 74.6% | [9] 69.9% | [10] 31.8%

COc1ccc(-c2[nH]ncc2-c2cc(OC)c(OC)c(OC)c2)cc1
inactive: [3] 57.2% | [6] 16% | [9] 42.6%
active: [1] -23.9% | [2] 6.11% | [4] 4.38% | [5] 0.469% | [7] -1.07% | [8] -28.1% | [10] 4.51%

COC(=O)[C@]12CC[C@@H](C)[C@H](C)[C@@H]1C1=CC[C@@H]3[C@@]4(C)CC(=O)[C@H](O)[C@@](C)(CO)[C@@H]4C(=O)C[C@@]3(C)[C@]1(C)CC2
inactive: [8] 16.5% | [10] 10.1%
active: [1] -44.4% | [2] -69.5% | [3] -35.2% | [4] -34.2% | [5] -41.4% | [6] 4.33% | [7] -0.778% | [9] 7.73%

NC1CCC(Nc2nc(NCc3ccc(-c4ccco4)nc3)c3ncn(C4CCCC4)c3n2)CC1 (stereo not given)
active: [1] 6.46% | [2] 2.46% | [3] -40.6% | [4] 3.81% | [5] -50.5% | [6] 0.711% | [7] 0.17% | [8] -25.7% | [9] -8.84% | [10] -23.5%

COc1ccc2nc(-c3ccccc3)cc(C(C)=O)c2c1
inactive: [1] 107% | [2] 84.1% | [3] 86.5% | [4] 89.5% | [5] 102% | [6] 96.1% | [7] 96.3% | [8] 86.1% | [9] 99.9% | [10] 95.3%

Cc1nc2sccn2c1-c1csc(Nc2cccc(Cl)c2C)n1
inactive: [1] 78.7% | [2] 16% | [3] 58.9% | [4] 65.4% | [5] 67.8% | [6] 80.1% | [7] 37.8% | [8] 63.8% | [9] 34% | [10] 50.8%

COc1ccc(C(=O)/C=C/c2cc(-c3ccc4c(c3)OCO4)n[nH]2)cc1OC
inactive: [1] 39.7% | [2] 23.8% | [3] 94.4% | [4] 58.3% | [5] 38.6% | [6] 45.4% | [7] 53.4% | [8] 42.2% | [9] 109% | [10] 91.6%

CCOc1cc(Br)c(C(C)NC(=O)c2cccc(OC)c2)cc1OCC (stereo not given)
inactive: [1] 93.4% | [4] 39% | [5] 41.6% | [6] 75.5% | [7] 92.1% | [8] 76.2%
active: [2] 8.6% | [3] -9.34% | [9] -66.9% | [10] -67.2%

Cc1c(C(=O)N[C@H](CO)Cc2ccccc2)[nH]c2ccc(Cl)cc2c1=O
inactive: [1] 110% | [2] 95.5% | [3] 104% | [4] 115% | [5] 122% | [6] 104% | [7] 98.2% | [8] 98.9% | [9] 108% | [10] 98.2%

C[C@@H]1C(=O)N(C[C@H](Cc2ccccc2)NC(=O)OCc2ccccc2)[C@]1(Cc1ccccc1)C(=O)OCc1ccccc1
inactive: [1] 78.2% | [2] 26.1% | [3] 35.9% | [4] 58.8% | [5] 42.2% | [6] 52.2% | [7] 30% | [8] 64.6% | [9] 32.1% | [10] 40.7%

O=c1ccc2nc(-c3ccccc3)nn(-c3ccccc3)c-2c1
active: [1] -95.4% | [2] -39% | [3] -92.5% | [5] -92.8% | [9] -97.3%
inactive: [4] 76.3% | [6] 70.5% | [7] 23.9% | [8] 105% | [10] 51.2%

CC(C)OCc1cc(CN2CCN(c3cccc(Cl)c3)CC2)c(O)c2ncccc12
active: [2] 3.38% | [3] -40.6% | [4] -41.9% | [5] -14.9% | [6] 5.89% | [7] -71.8% | [8] -6.98% | [9] -36.7% | [10] -17%
inactive: [1] 11.8%

O=C(Nc1cccc(-c2nc3ccccc3[nH]2)c1)c1cccc(NC(=O)c2ccco2)c1
active: [2] 2.96% | [9] -20.2% | [10] 3.76%
inactive: [1] 103% | [3] 73.9% | [4] 34.6% | [5] 67.6% | [6] 75.7% | [7] 80.3% | [8] 64.9%

COc1cccc(-c2nnc(COc3ccc(-c4nc5ccc(C)cc5[nH]4)cc3OC)o2)c1
inactive: [1] 65.2% | [2] 13.5% | [3] 52.8% | [4] 64.5% | [5] 85.1% | [6] 101% | [7] 99.2% | [8] 57.4% | [9] 97.1% | [10] 53.9%

CCc1ccc(-c2nnc(COc3ccc(-c4nc5ccccc5[nH]4)cc3OC)o2)cc1
inactive: [1] 48.1% | [2] 33% | [3] 47.6% | [4] 10.5% | [5] 68.7% | [6] 52.8% | [7] 79.3% | [9] 88.7% | [10] 56.5%
active: [8] 6.55%

CCOC(=O)Nc1ccc2c(c1)C(=O)N(CCOC)c1ccccc1O2
inactive: [1] 43.8% | [2] 20.3% | [3] 61.2% | [4] 62.3% | [5] 56% | [6] 56.9% | [7] 28.8% | [8] 30.3% | [9] 61.7% | [10] 19.8%

CN1CCN(c2nc(-c3cccnc3)nc3sc4c(c23)CCCCCC4)CC1
inactive: [1] 98.9% | [2] 13.6% | [3] 106% | [4] 78.9% | [5] 79.4% | [6] 80.3% | [7] 75.6% | [8] 93.3% | [9] 102% | [10] 101%

CCOC(=O)c1c(C(F)(F)F)n([O-])c2ccc(OC)cc2[n+]1=O
active: [2] 2.01% | [7] -36% | [9] -5.73%
inactive: [1] 26.2% | [3] 25.8% | [4] 19.8% | [5] 41.9% | [6] 31.1% | [8] 48.8% | [10] 26.9%

COc1ccc(S(=O)(=O)Nc2ccc(OCc3nnc(-c4ccc(Cl)cc4)o3)c(F)c2)cc1
inactive: [1] 76.7% | [2] 43.2% | [3] 67.8% | [4] 54.6% | [5] 63.1% | [6] 59.9% | [7] 43.8% | [8] 70.5% | [9] 23.3% | [10] 78%

CCc1nn2c(-c3ccccc3)c(-c3cc(OC)c(OC)c(OC)c3)nc2s1
inactive: [1] 102% | [2] 92.1% | [3] 62.4% | [4] 76.8% | [5] 88.9% | [6] 96% | [7] 89.1% | [8] 97.3% | [9] 107% | [10] 99.1%

COc1ccc(-c2ccc(-c3ccc(C(=N)N)c(F)c3)s2)cc1
active: [1] -97.8% | [2] -70.2% | [3] -62% | [4] -89% | [5] -80.4% | [6] -89.8% | [7] -87.5% | [8] -93.7% | [9] -87.1% | [10] -83.5%

Cc1ccc(-c2cc(C(=O)Nc3ccc(S(=O)(=O)N4CCCCC4)cc3)[nH]n2)c(O)c1
inactive: [1] 64.8% | [2] 17.9% | [3] 74% | [4] 56.1% | [5] 50.7% | [6] 69.9% | [7] 62.4% | [8] 48.8% | [9] 52% | [10] 62.2%

NC(=O)c1ccc(Br)o1
inactive: [1] 109% | [2] 105% | [3] 109% | [4] 101% | [5] 112% | [6] 101% | [7] 97.4% | [8] 96.5% | [9] 114% | [10] 108%
